D1 ag: activates the human D1 dopamine receptor. HEK293 T-REx D1 cells, calcium flux, agonist mode. activation, % at 2 µM. AID 504660. P21728. 360,000 tested, 1% active
Target sequence (P21728 whole entry, looked up): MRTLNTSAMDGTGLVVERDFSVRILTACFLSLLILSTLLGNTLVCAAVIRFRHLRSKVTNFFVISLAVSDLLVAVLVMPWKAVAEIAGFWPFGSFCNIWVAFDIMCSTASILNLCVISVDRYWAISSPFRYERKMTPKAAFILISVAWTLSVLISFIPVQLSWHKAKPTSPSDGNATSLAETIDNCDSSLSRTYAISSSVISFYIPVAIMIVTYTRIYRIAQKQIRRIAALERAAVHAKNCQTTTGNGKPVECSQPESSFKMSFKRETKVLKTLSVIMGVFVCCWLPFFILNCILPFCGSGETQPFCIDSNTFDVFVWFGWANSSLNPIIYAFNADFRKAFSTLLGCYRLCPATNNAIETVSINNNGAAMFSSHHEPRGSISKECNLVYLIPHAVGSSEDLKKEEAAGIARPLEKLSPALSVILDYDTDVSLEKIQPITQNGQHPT
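Tetracycline-induced HEK293 TREx D1 cells, force-coupled to calcium signalling, were dye-loaded with a no-wash calcium kit. Compound was pin-added after a 10 s baseline. Fluorescence was read kinetically at 1 cycle/s for 180 s, with calcium rises flagged as agonism.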
TRHR PAM: TRH receptor (human) allosteric enhancement; P34981; TRHR cells, fluo-8 calcium fluorescence, EC20 TRH enhancement; enhancement, % at 2 µM; 360,000 tested, 0.66% active; AID 493056; in the data active = enhancement above about 30%
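TRHR-expressing cells loaded with fluo-8 calcium dye were read kinetically (ex 480/em 530) during compound addition, then stimulated with an EC20 of TRH (10 nM final). Enhancement of the Gq-mediated intracellular calcium response was scored.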
D1 antag: human D1 dopamine receptor antagonism. P21728. HEK293 TREx D1 cells, calcium flux, dopamine EC80; active compounds read low. activity change, negative = inhibition, % at 10 µM. 360,000 tested, 3.2% active. AID 504652; in the data active = activity change below about -30%
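Calcium flux readout: force-coupled, inducible Hek293 Trex D1 line, cells induced overnight at 30 C with tetracycline, dye-loaded 30–90 min at RT. Antagonism scored against EC80 dopamine challenge given 180 s after compound.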
TRHR agonist: TRH receptor (human) agonism. activation, % at 2 µM. 360,000 tested, 0.18% active. P34981. TRHR cells, calcium flux fluo-8, FDSS agonist mode
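Agonist-mode FDSS calcium read (Ex 480/Em 530, 1 s cycles) in 1536-well TRHR cells with fluo-8 dye, after 10-cycle baseline and 23 nL compound addition; TRH at EC20 (10 nM final) added afterwards for the enhancer phase.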
D1 PAM: potentiators of human D1 dopamine receptor; P21728; HEK293 TREx D1 cells, calcium flux, dopamine EC20 potentiation; potentiation, % at 10 µM; 360,000 tested, 0.036% active; in the data active = potentiation above about 30%
A number is an active result; - = inactive; ! = not confirmed by another sample. Sampled rows, rich in hits. Any-hit rate of the full collection: about 4.7%. Cut-off read from the data, not from the text of the source, unless noted: active = activation above about 30%; inactive = the rest.

SMILES	D1 ag	TRHR PAM	D1 antag	TRHR agonist	D1 PAM
CCOc1ccc(S(=O)(=O)N2CCC(C(=O)N3CCCCCC3)CC2)cc1Cl	-	-	-40	-	-
Cc1ccc(NC(=O)C2CCN(C(=O)c3cnn(-c4ccccc4)c3-n3cccc3)CC2)cc1	-	-	-	-	-
Cc1nc2c(C(=O)NCc3ccccc3Cl)cnn2c(C)c1Cc1c(F)cccc1Cl	-	-	-	-	-
COCCn1c(SCC(=O)N2CCN(c3ccccc3)CC2)nc2c(c1=O)SC(C)C2 (configuration not stated)	-	-	-35.0	-	-
Cc1ccc(NC(=O)CCCn2c(=O)c3cccn3c3cccnc32)cc1C	-	-	-	-	-
COc1ccc(N2CCN(CC(=O)Nc3c(C)cc(C)cc3C)CC2)cc1	-	-	-	-	-
CC(=O)N1CCCc2ccc(NC(=O)c3ccc(C(F)(F)F)cc3)cc21	-	-	-	-	-
CCC(=O)Nc1ccc(C(=O)N/N=C/c2cc(Br)c(OC)cc2OC)cc1	-	-	-31	-	-
Clc1ccc(OCCCNCc2ccccc2)c(Br)c1	93	-	-	-	-
COC(=O)c1ccc2c(c1)N(CC(=O)Nc1cccc(Cl)c1C)C(=O)c1ccccc1S2	-	-	-	-	-
COc1ccc(NC(=O)C2CCCN(S(=O)(=O)c3ccc4c(c3)CCCC(=O)N4)C2)c(OC)c1 (configuration not stated)	-	-	-	-	-
CC(=O)Nc1ccc(S(=O)(=O)N2CCSC2c2ccco2)cc1 (configuration not stated)	-	-	-	-	-
CCOC(=O)c1oc2ccccc2c1NC(=O)c1ccccc1OC	-	-	-	-	-
O=C(Nc1ccc(Cc2ccncc2)cc1)C1CCC(N2C(=O)C3CCCCC3C2=O)CC1 (configuration not stated)	-	-	-39	-	-
CCN(CC)C(=O)C1CCCN(C(=O)c2cc(COc3cccc(OC)c3)on2)C1 (configuration not stated)	-	-	-	-	-
CCOc1ccc(NC(=O)Cn2cc(C(=O)c3ccc(C)c(C)c3)c(=O)c3cc4c(cc32)OCCO4)cc1	-	-	-	-	-
CC(=O)Oc1cccc(N2C(=O)c3ccccc3C2=O)c1	-	-	-31	-	-
O=C(Nc1ccc(Oc2cccnc2)cc1)c1ccc([N+](=O)[O-])cc1	36.7	-	-31.0	-	-
C=CCN1C(=O)/C(=C2/Sc3ccccc3N2CC)SC1=S	-	-	-	-	-
COC(=O)CSC1=C(C#N)C(c2cccc(F)c2)CC(=O)N1 (configuration not stated)	-	-	-	-	-
O=C(Nc1ccc2nc(SCC(=O)N3CCCc4ccccc43)sc2c1)c1ccccc1	-	-	-	-	-
Cc1nn(CCCC(=O)NCCc2ccc(Cl)cc2)c(=O)c2c1sc1ccccc12	-	-	-	-	-
Cc1cccc(OCCC(=O)Nc2ccc(F)c(F)c2)c1	-	-	-38	-	-
Cc1ccc(CNC(=O)CSCc2ccc(F)cc2)cc1	-	-	-35.6!	-	-
COc1cccc(NC(=O)CSc2nc3n[nH]c(C)c3c(=N)n2-c2cccc(OC)c2)c1	-	-	-30.9	-	-
SMILES	D1 ag	TRHR PAM	D1 antag	TRHR agonist	D1 PAM
CCOc1ccc(-c2nc(SCC(=O)NCCOC)c(-c3ccc(OC)c(OC)c3)[nH]2)cc1	-	-	-	-	-
O=C1CCCN1CCCNc1ncnc2c1[nH]c1ccc(Cl)cc12	-	-	-88.0	-	-
CC(C)(C)C1CCc2c(C(=O)NNC(=O)/C=C/C(=O)O)csc2C1 (configuration not stated)	-	-	-32	-	-
COc1cccc(NC(=O)Cn2c(=O)n(-c3cccc(OC)c3)c(=O)c3sc4ccccc4c32)c1	-	-	-	-	-
COc1ccc(C2C(C(=O)Nc3ccccc3)=C(C)Nc3nc(-c4ccc(Cl)cc4)nn32)cc1 (configuration not stated)	-	-	-	-	-
CCCCn1c(N)c(N(CCOC)C(=O)c2ccc(Cl)c(S(=O)(=O)N3CCCC3)c2)c(=O)[nH]c1=O	-	-	-	-	-
O=C(CSc1ccc(F)cc1)Nc1ccc2c(c1)C(=O)NC2=O	-	-	-37	-	-
C/C(Cn1cnc([N+](=O)[O-])n1)=N/NC(=O)COc1c(Cl)cc(Cl)cc1Cl	-	-	-30	-	-
Cc1cccc(NCc2nc3ccccc3n2CCOc2ccccc2C)c1	-	-	-	-	-

Assay outcomes from PubChem.
